Laboratory results from ChEMBL document CHEMBL1961873, “Compounds: GSK PKIS; Assays: Nanosyn kinase panel” (2012).

How the values were obtained:
[1] = biological target: 5'-AMP-activated protein kinase catalytic subunit alpha-2 (Homo sapiens) (UniProt P54646); details: at 1 µM
[2] = biological target: T1, NUAK family SNF1-like kinase 1 (Homo sapiens) (UniProt O60285); details: at 0.1 µM
T1 sequence (whole entry): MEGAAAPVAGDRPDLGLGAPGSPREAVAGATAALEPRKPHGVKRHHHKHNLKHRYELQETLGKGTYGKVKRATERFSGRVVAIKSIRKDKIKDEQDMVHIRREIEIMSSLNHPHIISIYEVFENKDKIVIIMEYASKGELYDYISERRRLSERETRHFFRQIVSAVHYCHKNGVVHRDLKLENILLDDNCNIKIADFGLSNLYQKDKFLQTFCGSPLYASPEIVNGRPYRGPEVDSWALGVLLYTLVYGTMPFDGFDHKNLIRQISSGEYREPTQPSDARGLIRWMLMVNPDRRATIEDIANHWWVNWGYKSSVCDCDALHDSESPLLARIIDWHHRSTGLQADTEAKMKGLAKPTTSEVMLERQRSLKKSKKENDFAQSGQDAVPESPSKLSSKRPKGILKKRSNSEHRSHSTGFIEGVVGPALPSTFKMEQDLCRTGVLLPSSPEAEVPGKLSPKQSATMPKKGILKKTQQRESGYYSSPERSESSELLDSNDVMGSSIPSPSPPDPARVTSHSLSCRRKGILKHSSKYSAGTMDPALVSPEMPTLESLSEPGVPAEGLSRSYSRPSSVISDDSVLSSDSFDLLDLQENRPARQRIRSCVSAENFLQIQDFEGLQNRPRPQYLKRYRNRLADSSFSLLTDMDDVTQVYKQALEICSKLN

[3] = biological target: T1, NUAK family SNF1-like kinase 1 (Homo sapiens); details: at 1 µM
[4] = biological target: T2, Serine/threonine-protein kinase BRSK1 (Homo sapiens) (UniProt Q8TDC3); details: at 0.1 µM
T2 sequence (whole entry): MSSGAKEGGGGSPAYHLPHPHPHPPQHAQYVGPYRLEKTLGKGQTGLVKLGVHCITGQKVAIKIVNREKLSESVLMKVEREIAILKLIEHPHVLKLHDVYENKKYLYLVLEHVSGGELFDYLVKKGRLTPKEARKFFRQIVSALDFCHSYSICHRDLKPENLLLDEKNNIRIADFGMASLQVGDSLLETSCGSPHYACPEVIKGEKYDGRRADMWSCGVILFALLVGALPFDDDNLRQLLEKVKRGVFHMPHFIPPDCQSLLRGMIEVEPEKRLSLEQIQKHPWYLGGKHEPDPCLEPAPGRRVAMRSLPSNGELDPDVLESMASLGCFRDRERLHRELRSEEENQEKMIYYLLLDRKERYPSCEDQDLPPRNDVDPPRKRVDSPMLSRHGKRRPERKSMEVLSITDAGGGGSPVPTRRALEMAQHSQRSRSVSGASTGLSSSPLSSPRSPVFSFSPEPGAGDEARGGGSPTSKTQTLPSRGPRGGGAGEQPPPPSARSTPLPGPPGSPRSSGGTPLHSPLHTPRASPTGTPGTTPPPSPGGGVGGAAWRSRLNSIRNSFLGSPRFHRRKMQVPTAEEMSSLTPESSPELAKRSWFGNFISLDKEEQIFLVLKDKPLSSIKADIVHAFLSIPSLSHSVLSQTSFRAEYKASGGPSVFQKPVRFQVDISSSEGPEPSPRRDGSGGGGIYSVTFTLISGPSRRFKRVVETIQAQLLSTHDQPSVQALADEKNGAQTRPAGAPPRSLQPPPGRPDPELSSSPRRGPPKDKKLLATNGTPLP

[5] = biological target: T2, Serine/threonine-protein kinase BRSK1 (Homo sapiens); details: at 1 µM
[6] = biological target: T3, Serine/threonine-protein kinase BRSK2 (Homo sapiens) (UniProt Q8IWQ3); details: at 0.1 µM
T3 sequence (whole entry): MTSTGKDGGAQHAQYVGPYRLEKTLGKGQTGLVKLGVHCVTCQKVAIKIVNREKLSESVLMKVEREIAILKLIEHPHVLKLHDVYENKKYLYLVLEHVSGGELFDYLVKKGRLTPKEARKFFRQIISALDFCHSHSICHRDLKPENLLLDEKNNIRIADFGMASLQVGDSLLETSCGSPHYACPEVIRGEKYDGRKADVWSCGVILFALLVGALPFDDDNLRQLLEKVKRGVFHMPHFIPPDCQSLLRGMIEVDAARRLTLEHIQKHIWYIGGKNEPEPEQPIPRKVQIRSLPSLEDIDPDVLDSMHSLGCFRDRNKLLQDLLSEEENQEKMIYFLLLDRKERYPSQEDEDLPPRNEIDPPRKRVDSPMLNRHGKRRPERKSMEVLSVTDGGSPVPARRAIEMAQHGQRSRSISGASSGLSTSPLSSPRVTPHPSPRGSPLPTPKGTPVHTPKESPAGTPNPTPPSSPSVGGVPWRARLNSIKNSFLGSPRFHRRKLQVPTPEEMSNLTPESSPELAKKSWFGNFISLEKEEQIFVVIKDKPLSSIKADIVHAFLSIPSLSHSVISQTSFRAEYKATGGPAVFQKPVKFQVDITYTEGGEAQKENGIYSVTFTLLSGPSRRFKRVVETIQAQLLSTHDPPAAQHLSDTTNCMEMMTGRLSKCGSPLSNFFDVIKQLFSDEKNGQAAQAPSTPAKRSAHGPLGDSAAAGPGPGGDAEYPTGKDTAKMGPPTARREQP

[7] = biological target: T3, Serine/threonine-protein kinase BRSK2 (Homo sapiens); details: at 1 µM
[8] = biological target: Calcium/calmodulin-dependent protein kinase type 1D (Homo sapiens) (UniProt Q8IU85); details: at 0.1 µM
[9] = biological target: Calcium/calmodulin-dependent protein kinase type 1D (Homo sapiens) (UniProt Q8IU85); details: at 1 µM
[10] = biological target: Calcium/calmodulin-dependent protein kinase type II subunit alpha (Homo sapiens) (UniProt Q9UQM7); details: at 0.1 µM
[11] = biological target: Calcium/calmodulin-dependent protein kinase type II subunit alpha (Homo sapiens) (UniProt Q9UQM7); details: at 1 µM
[12] = biological target: Calcium/calmodulin-dependent protein kinase type II subunit delta (Homo sapiens) (UniProt Q13557); details: at 0.1 µM
[13] = biological target: Calcium/calmodulin-dependent protein kinase type II subunit delta (Homo sapiens) (UniProt Q13557); details: at 1 µM
[14] = biological target: T4, Calcium/calmodulin-dependent protein kinase type IV (Homo sapiens) (UniProt Q16566); details: at 0.1 µM
T4 sequence (whole entry): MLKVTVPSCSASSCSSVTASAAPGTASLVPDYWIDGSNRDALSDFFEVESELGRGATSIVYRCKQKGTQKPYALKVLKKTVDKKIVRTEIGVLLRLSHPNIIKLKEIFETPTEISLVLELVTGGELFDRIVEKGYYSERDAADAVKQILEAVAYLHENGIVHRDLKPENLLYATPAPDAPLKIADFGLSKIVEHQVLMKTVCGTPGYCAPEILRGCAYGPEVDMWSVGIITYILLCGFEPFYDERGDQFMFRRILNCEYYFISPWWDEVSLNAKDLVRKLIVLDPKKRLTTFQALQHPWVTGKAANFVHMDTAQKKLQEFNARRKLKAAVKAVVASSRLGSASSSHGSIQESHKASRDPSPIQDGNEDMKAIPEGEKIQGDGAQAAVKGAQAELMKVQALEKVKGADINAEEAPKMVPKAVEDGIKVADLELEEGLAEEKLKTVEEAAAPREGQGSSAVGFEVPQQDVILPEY

[15] = biological target: T4, Calcium/calmodulin-dependent protein kinase type IV (Homo sapiens); details: at 1 µM
[16] = biological target: T5, Serine/threonine-protein kinase Chk1 (Homo sapiens) (UniProt O14757); details: at 0.1 µM
T5 sequence (whole entry): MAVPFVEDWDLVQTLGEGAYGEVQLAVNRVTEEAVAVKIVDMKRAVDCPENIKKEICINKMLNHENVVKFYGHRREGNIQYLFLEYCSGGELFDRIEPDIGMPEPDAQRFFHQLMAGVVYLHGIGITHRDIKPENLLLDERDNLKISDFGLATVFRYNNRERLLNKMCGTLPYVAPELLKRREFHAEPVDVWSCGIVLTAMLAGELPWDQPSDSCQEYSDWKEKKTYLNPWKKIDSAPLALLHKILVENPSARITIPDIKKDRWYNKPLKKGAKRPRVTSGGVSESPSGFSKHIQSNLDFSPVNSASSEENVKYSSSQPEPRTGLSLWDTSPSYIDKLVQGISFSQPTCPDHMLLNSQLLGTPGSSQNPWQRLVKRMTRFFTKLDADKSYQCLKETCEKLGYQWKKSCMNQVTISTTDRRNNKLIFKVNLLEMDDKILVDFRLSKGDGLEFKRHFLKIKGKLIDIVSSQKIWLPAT

[17] = biological target: T5, Serine/threonine-protein kinase Chk1 (Homo sapiens); details: at 1 µM
[18] = biological target: Serine/threonine-protein kinase Chk2 (Homo sapiens) (UniProt O96017); details: at 0.1 µM
[19] = biological target: Serine/threonine-protein kinase Chk2 (Homo sapiens) (UniProt O96017); details: at 1 µM
[20] = biological target: Death-associated protein kinase 1 (Homo sapiens) (UniProt P53355); details: at 0.1 µM;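 also: reported figure is the mean inhibition of DAPK1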
Chain of Death-associated protein kinase 1 (Homo sapiens) (P53355 whole entry, looked up): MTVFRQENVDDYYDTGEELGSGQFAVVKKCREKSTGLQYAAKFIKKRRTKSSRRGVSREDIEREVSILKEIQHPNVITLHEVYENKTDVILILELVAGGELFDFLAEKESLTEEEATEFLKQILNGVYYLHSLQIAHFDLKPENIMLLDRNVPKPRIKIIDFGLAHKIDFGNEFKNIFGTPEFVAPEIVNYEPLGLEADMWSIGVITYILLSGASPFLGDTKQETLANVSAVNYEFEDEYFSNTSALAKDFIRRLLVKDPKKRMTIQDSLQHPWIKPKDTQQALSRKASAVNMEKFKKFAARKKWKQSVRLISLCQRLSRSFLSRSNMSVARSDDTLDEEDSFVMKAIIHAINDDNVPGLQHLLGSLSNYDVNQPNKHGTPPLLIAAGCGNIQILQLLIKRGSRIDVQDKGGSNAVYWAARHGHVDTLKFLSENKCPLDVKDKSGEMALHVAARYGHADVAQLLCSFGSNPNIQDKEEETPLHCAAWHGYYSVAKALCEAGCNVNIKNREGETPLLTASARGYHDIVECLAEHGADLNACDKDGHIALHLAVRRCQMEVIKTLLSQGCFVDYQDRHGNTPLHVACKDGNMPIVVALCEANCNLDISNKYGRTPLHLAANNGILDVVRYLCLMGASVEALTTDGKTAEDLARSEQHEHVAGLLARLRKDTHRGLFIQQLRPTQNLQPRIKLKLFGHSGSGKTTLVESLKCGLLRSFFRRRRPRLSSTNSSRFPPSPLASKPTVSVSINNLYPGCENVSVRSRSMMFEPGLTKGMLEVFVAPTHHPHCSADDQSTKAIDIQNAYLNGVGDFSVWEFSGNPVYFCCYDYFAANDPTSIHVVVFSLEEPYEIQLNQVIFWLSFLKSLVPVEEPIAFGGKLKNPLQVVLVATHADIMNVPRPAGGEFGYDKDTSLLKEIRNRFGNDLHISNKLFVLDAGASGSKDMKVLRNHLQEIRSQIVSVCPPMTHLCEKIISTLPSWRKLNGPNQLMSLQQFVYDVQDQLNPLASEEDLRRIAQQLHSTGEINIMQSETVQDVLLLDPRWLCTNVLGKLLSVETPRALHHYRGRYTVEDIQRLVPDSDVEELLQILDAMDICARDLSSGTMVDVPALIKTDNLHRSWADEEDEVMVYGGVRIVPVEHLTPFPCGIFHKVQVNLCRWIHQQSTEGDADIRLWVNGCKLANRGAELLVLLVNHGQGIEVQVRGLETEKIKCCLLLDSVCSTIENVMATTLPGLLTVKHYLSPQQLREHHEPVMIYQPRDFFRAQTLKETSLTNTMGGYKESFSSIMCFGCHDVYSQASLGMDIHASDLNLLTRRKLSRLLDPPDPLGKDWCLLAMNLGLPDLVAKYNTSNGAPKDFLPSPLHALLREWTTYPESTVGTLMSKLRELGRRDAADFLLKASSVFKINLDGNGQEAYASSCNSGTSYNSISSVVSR

Chain of 5'-AMP-activated protein kinase catalytic subunit alpha-2 (Homo sapiens) (P54646 whole entry, looked up): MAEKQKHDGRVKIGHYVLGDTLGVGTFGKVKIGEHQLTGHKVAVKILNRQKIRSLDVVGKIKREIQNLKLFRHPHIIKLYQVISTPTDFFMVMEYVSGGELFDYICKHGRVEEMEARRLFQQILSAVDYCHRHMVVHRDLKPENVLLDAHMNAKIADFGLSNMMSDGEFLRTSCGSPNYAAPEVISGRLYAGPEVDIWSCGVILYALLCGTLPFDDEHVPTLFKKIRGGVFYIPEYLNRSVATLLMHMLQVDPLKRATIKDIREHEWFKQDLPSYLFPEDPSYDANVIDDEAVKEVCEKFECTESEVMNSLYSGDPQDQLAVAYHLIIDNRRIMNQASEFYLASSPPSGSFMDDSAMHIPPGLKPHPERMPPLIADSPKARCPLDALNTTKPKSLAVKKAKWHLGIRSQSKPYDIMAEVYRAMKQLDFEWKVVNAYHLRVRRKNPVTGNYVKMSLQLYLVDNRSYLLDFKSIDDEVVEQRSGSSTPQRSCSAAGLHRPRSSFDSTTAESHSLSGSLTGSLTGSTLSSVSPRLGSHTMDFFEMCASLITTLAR
Chain of Serine/threonine-protein kinase Chk2 (Homo sapiens) (O96017 whole entry): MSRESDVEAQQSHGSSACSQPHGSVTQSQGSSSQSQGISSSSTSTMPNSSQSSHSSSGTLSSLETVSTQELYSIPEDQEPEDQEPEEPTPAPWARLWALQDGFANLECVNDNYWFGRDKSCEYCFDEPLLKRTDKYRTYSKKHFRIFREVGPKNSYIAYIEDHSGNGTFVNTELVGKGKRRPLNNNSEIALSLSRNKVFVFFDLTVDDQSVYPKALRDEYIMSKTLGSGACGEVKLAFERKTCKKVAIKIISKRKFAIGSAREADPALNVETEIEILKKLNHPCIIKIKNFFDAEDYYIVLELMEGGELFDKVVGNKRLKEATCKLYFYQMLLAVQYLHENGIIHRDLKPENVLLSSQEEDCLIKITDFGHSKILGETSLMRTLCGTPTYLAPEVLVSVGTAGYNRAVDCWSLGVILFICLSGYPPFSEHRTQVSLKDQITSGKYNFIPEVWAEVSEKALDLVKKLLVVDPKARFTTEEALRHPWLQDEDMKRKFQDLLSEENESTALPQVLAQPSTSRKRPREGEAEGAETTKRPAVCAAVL
Chain of Calcium/calmodulin-dependent protein kinase type II subunit alpha (Homo sapiens) (Q9UQM7 whole entry): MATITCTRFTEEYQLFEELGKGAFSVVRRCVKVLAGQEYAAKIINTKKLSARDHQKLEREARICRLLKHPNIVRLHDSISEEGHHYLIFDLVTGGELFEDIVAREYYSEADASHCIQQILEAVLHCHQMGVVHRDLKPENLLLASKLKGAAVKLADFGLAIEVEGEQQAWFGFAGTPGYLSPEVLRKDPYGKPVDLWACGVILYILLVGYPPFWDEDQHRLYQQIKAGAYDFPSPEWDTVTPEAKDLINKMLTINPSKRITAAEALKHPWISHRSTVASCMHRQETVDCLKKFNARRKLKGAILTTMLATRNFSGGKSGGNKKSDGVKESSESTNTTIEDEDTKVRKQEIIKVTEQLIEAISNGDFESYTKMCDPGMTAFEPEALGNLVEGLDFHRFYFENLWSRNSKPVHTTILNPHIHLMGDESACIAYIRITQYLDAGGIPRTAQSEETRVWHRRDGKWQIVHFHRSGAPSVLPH
Chain of Calcium/calmodulin-dependent protein kinase type II subunit delta (Homo sapiens) (Q13557 whole entry): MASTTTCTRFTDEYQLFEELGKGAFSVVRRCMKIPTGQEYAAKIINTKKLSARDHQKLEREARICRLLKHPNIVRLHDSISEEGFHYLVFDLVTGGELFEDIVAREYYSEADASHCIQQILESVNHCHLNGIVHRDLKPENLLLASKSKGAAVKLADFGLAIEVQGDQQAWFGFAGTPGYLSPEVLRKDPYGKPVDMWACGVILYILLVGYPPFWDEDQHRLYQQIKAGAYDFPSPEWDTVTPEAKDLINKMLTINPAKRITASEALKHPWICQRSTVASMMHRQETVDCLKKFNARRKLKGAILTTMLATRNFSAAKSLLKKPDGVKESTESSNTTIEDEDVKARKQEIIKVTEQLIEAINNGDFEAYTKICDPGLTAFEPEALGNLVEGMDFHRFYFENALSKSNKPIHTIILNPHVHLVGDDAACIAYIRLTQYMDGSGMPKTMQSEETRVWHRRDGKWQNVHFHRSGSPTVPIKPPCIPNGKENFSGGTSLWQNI
Chain of Calcium/calmodulin-dependent protein kinase type 1D (Homo sapiens) (Q8IU85 whole entry, looked up): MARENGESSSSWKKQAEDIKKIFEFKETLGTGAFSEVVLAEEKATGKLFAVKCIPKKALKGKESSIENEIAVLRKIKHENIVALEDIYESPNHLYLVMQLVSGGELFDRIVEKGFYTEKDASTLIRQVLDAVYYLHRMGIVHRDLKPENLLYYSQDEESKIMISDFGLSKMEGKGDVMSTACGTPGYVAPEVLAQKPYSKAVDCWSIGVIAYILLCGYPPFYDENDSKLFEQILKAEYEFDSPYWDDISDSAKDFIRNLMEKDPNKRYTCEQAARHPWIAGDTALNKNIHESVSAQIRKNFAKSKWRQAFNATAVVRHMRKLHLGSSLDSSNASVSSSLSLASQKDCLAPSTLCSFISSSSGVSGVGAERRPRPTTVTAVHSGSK

Row | SMILES | inhibition [1] [%] | inhibition [2] [%] | inhibition [3] [%] | inhibition [4] [%] | inhibition [5] [%] | inhibition [6] [%] | inhibition [7] [%] | inhibition [8] [%] | inhibition [9] [%] | inhibition [10] [%] | inhibition [11] [%] | inhibition [12] [%] | inhibition [13] [%] | inhibition [14] [%] | inhibition [15] [%] | inhibition [16] [%] | inhibition [17] [%] | inhibition [18] [%] | inhibition [19] [%] | inhibition [20] [%]
1 | CN1CCN(CCCNc2nc3ccc(Oc4ccc(NC(=O)Nc5cc(C(F)(F)F)ccc5F)cc4)cc3[nH]2)CC1 | 3.1 | 0.88 | 4.39 | 2.48 | 2.58 | 1.15 | 0.19 | 2.28 | 4.38 | 3.27 | 7.84 | 3.68 | 6.84 | 1.94 | 4.86 | -0.5 | 0.8 | 1.31 | 0.77 | -0.32
2 | CCS(=O)(=O)c1ccc(OC)c(Nc2ncc(-c3cccc(-c4ccccc4F)c3)o2)c1 | 1.37 | 1.73 | 2.9 | -0.47 | 0.8 | 0 | -0.51 | 0.44 | 0.18 | -1.21 | 3.98 | 1.21 | 11.6 | 1.15 | 1.5 | 1.03 | 2.03 | -0.11 | -0.35 | -0.16
3 | NS(=O)(=O)c1ccc(N/N=C2\C(=O)Nc3ccc(C(=O)NCCCn4ccnc4)cc32)cc1 | 26.3 | 19.4 | 66.4 | 4.96 | 31.2 | 8.96 | 46 | 0.1 | 2.23 | 3.04 | 4.11 | 2.56 | 8.04 | -1.35 | -4.25 | 10.4 | 19.3 | 10.6 | 19 | 11.1
4 | COc1cc(Nc2ncc(-c3ccccc3)o2)cc(OC)c1OC | 5.35 | 24.4 | 61 | -0.43 | 5.91 | 0.44 | 10.5 | -1.93 | -0.01 | -3.81 | -0.38 | -2.56 | 5.55 | -4.13 | 0.09 | 1.58 | 5.64 | -3.16 | 1.28 | 1.78
5 | Clc1ccc(CNc2nccc(-c3cnn4ncccc34)n2)cc1 | 0.84 | 3.31 | 9.78 | 0.41 | 1.49 | 1.65 | 4.48 | 1.73 | 1.01 | 2.51 | 4.51 | 2.06 | 3.21 | 1.93 | 1.7 | 2.84 | 8.27 | 4.34 | 6.1 | 9.28
6 | COc1ccc(-c2ccc3c(NC(=O)C4CC4)n[nH]c3n2)cc1 | 1.68 | -0.56 | 0.04 | 0.19 | 4.83 | 3.16 | 10.7 | -0.49 | -0.83 | 0.49 | 0.75 | 0.17 | 1.7 | -1.51 | -2.95 | 2.25 | 1.88 | 0.78 | 1.92 | 2.58
7 | Cc1ccc(C(=O)NC2CCC2)cc1-c1ccc(C(=O)NCC2CC2)cc1 | 0.57 | 0.27 | 5.25 | 1.77 | 3.1 | 1.53 | 4.25 | 0.09 | 2.93 | 3.06 | 2.38 | 1.89 | 1.44 | 0.4 | 0.59 | 2.53 | 2.39 | 1.83 | 3.06 | 2.9
8 | Fc1ccc(-c2ncn(C3CCNCC3)c2-c2ccnc(Oc3ccc(Oc4ccccc4)cc3)n2)cc1 | 3.68 | 0.78 | 0.71 | 3.46 | -0.07 | 1.27 | 1.66 | -0.26 | 3.87 | 2.01 | 9.16 | 3.93 | 10.3 | -1.5 | 4.41 | 10.6 | 16.4 | 8.69 | 13.4 | 12.4
